This is a sample that favours compounds with a hit; in the whole collection about 12% have one here.
BAZ2B inh – inhibitors of human BAZ2B bromodomain | Q9UIF8 | AlphaScreen BAZ2B-H3K14Ac peptide displacement | Potency, µM (highest dose often 114 µM), for the others: at the highest dose activity change, negative = inhibition, hits mostly inhibitors | hit rate 4.4% among 360,000; further: on the % scale 0 is the no-effect control and ±100 the full control effect; nearly all actives have a fitted effect of over 60% in size
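Complex of BAZ2B and biotin-H3K14Ac (50 nM apiece) forms over 30 min at RT, then faces library compounds up to 110 uM for another 30 min; AlphaScreen beads added, 20 min dark incubation, luminescence read.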
JMJD2A Tudor – inhibitors of human JMJD2A Tudor domain | AlphaScreen JMJD2A-Tudor / H3K4me3 peptide binding | Potency, µM (series often up to 114 µM), without a hit: at the highest dose activity change, negative = inhibition, hits mostly inhibitors | hit rate 4.4% among 390,000 | AID 504339; further: on the % scale 0 is the no-effect control and ±100 the full control effect; nearly all actives have a fitted effect of over 50% in size
L3MBTL1 inh – inhibitors of human L3MBTL1. hit rate 0.66% among 230,000. AID 485360. Q9Y468. AlphaScreen L3MBTL1–H3K9me1 peptide binding. Potency, µM (highest dose often 57.1 µM), for the others: at the highest dose activity, negative = inhibition, hits mostly inhibitors; further: on the % scale 0 is the no-effect control and ±100 the full control effect; nearly all actives have a fitted effect of over 60% in size
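Displacement of a biotinylated histone H3(1-15) peptide monomethylated at Lys9 (75 nM) from L3MBTL1 (50 nM) was measured by AlphaScreen after a 30 min room-temperature compound incubation; cefsulodin titration served as intraplate control.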
Sfp PPTase inh – inhibitors of Bacillus subtilis Sfp phosphopantetheinyl transferase. Biochemical Sfp PPTase activity, qHTS. Potency, µM, inactives show largest response in the series, negative = inhibition, most hits filed as inhibitors. hit rate 3.5% among 310,000. AID 1490;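 further: the enzyme is Sfp with the accession as filed and its product quenches rhodamine fluorescence; 0% = enzyme reaction without inhibitor and -100% = no enzyme wells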
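Reaction rates are the 30-min fluorescence difference (ex 525, em 598 nm) in wells containing 15 nM Sfp, 5 uM rhodamine-CoA and 12.5 uM BHQ-2-YbbR at pH 7.6 with 10 mM MgCl2.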
HP1b chromo inh – inhibitors of HP1-beta chromodomain binding to methylated histone tails | AlphaScreen HP1-beta / biotin-H3K9me3 peptide binding | Potency, µM (titrated, usually from 114 µM), for inactives: at the top dose activity change, negative = inhibition, hits mostly inhibitors | hit rate 0.56% among 390,000; further: nearly all actives have a fitted effect of over 70% in size
Target sequence (P83916 whole entry, looked up): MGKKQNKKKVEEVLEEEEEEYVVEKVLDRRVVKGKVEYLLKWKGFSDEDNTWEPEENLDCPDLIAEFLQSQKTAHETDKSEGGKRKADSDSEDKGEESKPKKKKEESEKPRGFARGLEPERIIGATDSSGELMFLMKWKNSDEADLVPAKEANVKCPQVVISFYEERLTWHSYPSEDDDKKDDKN
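Compound inhibition of the preformed complex between 50 nM HP1-beta and 50 nM biotinylated H3K9me3 peptide was read by AlphaScreen. Buffer was PBS pH 7.4 with 0.01% Tween-20. Incubations ran 30 min at room temperature, with 10 ug/mL donor/acceptor beads.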
G9a block – inhibitors of human histone lysine methyltransferase G9a; Potency, µM (top dose mostly 102 µM), for the others: at the highest dose activity, negative = inhibition, usual class: inhibitors; hit rate 8.8% among 350,000; G9a H3K9 monomethylation, AlphaScreen, 2 h; Q96KQ7; further: on the % scale 0 is the no-effect control and ±100 the full control effect; nearly all actives have a fitted effect of over 75% in size
Target sequence (Q96KQ7 913-1193 limits assumed): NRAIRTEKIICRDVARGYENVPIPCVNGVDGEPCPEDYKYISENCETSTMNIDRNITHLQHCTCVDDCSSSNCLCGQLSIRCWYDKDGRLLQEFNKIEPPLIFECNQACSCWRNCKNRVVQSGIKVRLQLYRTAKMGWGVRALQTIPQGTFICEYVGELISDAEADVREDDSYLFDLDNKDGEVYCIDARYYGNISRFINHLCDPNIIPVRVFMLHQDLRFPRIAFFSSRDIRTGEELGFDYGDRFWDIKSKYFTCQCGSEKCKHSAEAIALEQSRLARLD
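AlphaScreen detection with an anti-monomethyl H3K9 antibody quantified product after a 2 h room-temperature reaction containing 500 nM biotinylated H3K9 peptide, 20 µM SAM and 20 nM enzyme, which had been preincubated 15 min with compound.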
* = called active by the depositor; ? = inconclusive; / = no result given; [ ] = dose if it differs, or a comment. The call rests on the fitted dose curve; in most records, active means well fitted curve in the direction sought with a large enough effect; inconclusive means small, poorly fitted or top-dose-only effect, or another doubt; inactive means no such curve, though single readings can be large; an effect the other way counts as inactive or inconclusive. Potency means the concentration at half of the fitted maximal effect.

SMILES	BAZ2B inh	JMJD2A Tudor	L3MBTL1 inh	Sfp PPTase inh	HP1b chromo inh	G9a block
COc1ccc(C2/C=C\CN(S(=O)(=O)c3ccc(C)cc3)C(C)C(=O)N2Cc2ccc(F)cc2)cc1 (centres undefined)	/	-20%	/	1%	25%	/
FC(F)(F)c1ccc(/C=N/N2CCN(Cc3cccc4ccccc34)CC2)cc1	-30%[57.1 µM]	-20%[57.1 µM]	8%	14%	-2%	-12%
Cc1ccc(CN2CCCn3nc(C(=O)NC(C)C)cc3C2=O)cc1	-34%	-8%	/	/	3%	-11%[59 µM]
CCc1ccc(NS(=O)(=O)c2cc(OC)ccc2OC)cc1	1%	-14%	-1%	8%	27%	26%
O=S(=O)(NCCc1csc2nc(-c3ccc(Cl)cc3)nn12)c1cccs1	-13%	-16%	/	/	15%	-3%[59 µM]
Cc1ccc(CCNC(=O)c2ccc(CSCc3ccccc3C)o2)cc1	33%	-23%	/	/	57%	16%[59 µM]
CN(C)CCCOC(=O)c1ccc(Br)cc1	10%	8%	1%	3%	43%	45µM*
CN(C)c1ccc(CN(Cc2ccco2)C(=O)c2ccco2)cc1	?	32µM*	/	-13%	?	45µM*
CC(=O)N1CSCC1C(=O)NNS(=O)(=O)c1ccccc1 (centres undefined)	5%	25µM*	7%	7%	4%	15%
CCC(C)(C)n1nnnc1C(c1cc2cc(C)cc(C)c2[nH]c1=O)N1CCN(C(=O)c2ccco2)CC1 (centres undefined)	1%	-16%	3%	45µM*	18%	?
CCCCN(C)CCNC(=S)Nc1ccc2nc(N3CCN(CC)CC3)cc(C)c2c1	-4%	-18%	/	12%	-15%	45µM*
COc1ccc2c(c1)CC(C(=O)NCCCN1CCN(c3ccc(F)cc3)CC1)CO2 (centres undefined)	?	?	/	/	11%[57 µM]	-35%[59 µM]
CCN(CC)N=Nc1ccc(C(=O)O)cc1	1%	-2%	7%	1%	40%	2µM*
Cc1cccc(CS(=O)(=O)c2cn(CC(=O)N3CCOCC3)c3ccccc23)c1	-17%	-9%	/	50µM*	50%	10µM*
COc1cccc(C2CC(=O)Nc3cc4c(cc32)OCCO4)c1OC(C)C (centres undefined)	-34%	?	-5%	6%	?	45µM*
Cc1ccc(C(c2c(O)cc(C)n(Cc3ccco3)c2=O)N2CCC(C)CC2)cc1 (centres undefined)	-12%	-23%	/	/	27%[57 µM]	?
CCN1CCN(C(c2ccc(OC)cc2)c2c(O)cc(C)n(Cc3ccco3)c2=O)CC1 (centres undefined)	-17%	79µM*	/	/	10%[57 µM]	?
CCN1c2ccccc2-c2nc(SCC(=O)NCc3ccc(Cl)cc3)ncc2S1(=O)=O	4%	5%	/	/	21%	1%[59 µM]
CCOC(=O)c1oc2ccccc2c1CN1CCN(c2ccccc2)CC1	56µM*	79µM*	/	-19%	-17%	?
Cc1noc(/C=C/c2ccccc2F)c1S(=O)(=O)N1CCC(C(=O)N(C)Cc2ccco2)CC1	-6%	-11%	/	/	17%[57 µM]	2%[59 µM]
Cc1nn(CCCC(=O)NCc2ccccc2)c(=O)c2c1sc1ccccc12	?	-31%	/	/	32%	?
O=C(CCCc1nc2ccccc2s1)N1CCN(c2ccccc2)CC1	-30%	-20%	-11%	45µM*	9%	?
CCCN1CCN(CCCNC(=O)c2ccc3c(c2)NC(=O)c2ccccc2S3)CC1	-8%[57.1 µM]	-12%	/	7%	12%	-10%
Cc1ccc(NC(=O)c2ccc3ncsc3c2)cc1S(=O)(=O)N(C)C	56µM*	/	/	56µM*	/	?
Cc1nc(C)c(CCNC(=O)c2ccc(C(F)(F)F)cc2)s1	5%	-8%	3%	-3%	21%	45µM*
CC(=O)C1=C(O)C(=O)N(C)C1c1ccccc1[N+](=O)[O-] (centres undefined)	-18%	?	-10%	71µM*	?	11µM*
CC1=C(C(=O)Nc2ccccc2)C(c2ccccn2)n2ncnc2N1 (centres undefined)	-10%	-3%	/	9%	26%	8%[59 µM]
O=C1NCCn2ccc(=O)cc21	-3%	9%	1%	3%	15%	-36%
